TDP1 cell noCPT: qHTS for Inhibitors of human tyrosyl-DNA phosphodiesterase 1 (TDP1): qHTS in cells in absence of CPT | DT40 Tdp1-/- hTDP1 cells, no CPT, ATP luminescence, 48 h | 420,000 tested, 15% active | AID 686978, 2013 | Potency, µM (series often up to 46.2 µM), for inactives: at the highest dose activity change, negative = growth inhibition, hits mostly inhibitors; further: on the % scale 0 is the no-effect control and ±100 the full control effect; nearly all actives have a fitted effect of over 55% in size
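Seeded 400 DT40-hTDP1 cells/well (vehicle DMSO, no 20 nM CPT); pinned compounds; ≥48 hr at 37 °C; CellTiter-Glo luminescence as viability measure.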
HepG2 viability: qHTS for Inhibitors of TGF-b: Cytotox Counterscreen | HepG2 CAGA-GFP viability, ATP luminescence, 18 h | Potency, µM (top dose mostly 46.1 µM), without a hit: at the highest dose activity change, negative = cytotoxicity, most hits filed as cytotoxic | 410,000 tested, 0.76% active
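HepG2 CAGA-GFP cells (1000/well, DMEM with 1% FBS) received compound, then TGF-beta at 500 pg/mL final, and were incubated 18 hours at 37 degrees C. Viability was read by CellTiter-Glo luminescence. Media-only wells were set as complete cell-killing and DMSO as no toxicity.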
TDP1 cell CPT: qHTS for Inhibitors of human tyrosyl-DNA phosphodiesterase 1 (TDP1): qHTS in cells in presence of CPT. chicken DT40 Tdp1-/-;hTDP1 cells + 20 nM CPT, ATP luminescence, 48 h. Potency, µM (titrated, usually from 46.2 µM), without a hit: at the highest dose activity change, negative = growth inhibition, actives largely listed as inhibitors. 420,000 tested, 12% active. AID 686979, 2013; further: on the % scale 0 is the no-effect control and ±100 the full control effect; nearly all actives have a fitted effect of over 55% in size
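Chicken DT40 Tdp1-/- cells complemented with human TDP1, 400 cells/well, exposed to compounds plus 20 nM camptothecin for at least 48 h at 37 C; viability read as ATP content by CellTiter-Glo luminescence.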
TGFb inhibitor: qHTS for Inhibitors of TGF-b. HepG2 CAGA-GFP TGF-b/SMAD3 reporter, GFP fluorescence, 18 h; TGF-beta stimulated, 500 pg/mL final. Potency, µM (highest dose often 46.1 µM), inactives show top-dose activity, negative = inhibition, actives largely listed as inhibitors. 410,000 tested, 1.2% active. AID 588855, 2011; further: on the % scale 0 is the no-effect control and ±100 the full control effect; nearly all actives have a fitted effect of over 65% in size
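Per well, imaged GFP fluorescence of HEPG2 CAGA-GFP cells gives the signal; cells get compound, then TGF-beta (500 pg/mL final), 18 h at 37 degrees C; %Activity versus -TGF-beta and +DMSO controls.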
ATXN viability: Viability Counterscreen for Primary qHTS for Inhibitors of ATXN expression | S2 cells (HEK-293 line with an ATXN2-luciferase reporter) viability, CellTiter-Fluor protease fluorescence, 24 h | Potency, µM (titrated, usually from 56.7 µM), actives largely listed as cytotoxic | 400,000 tested, 0.49% active | AID 651635, 2014; further: nearly all actives have a fitted effect of over 40% in size
ATXN2 expr inh: Primary qHTS for Inhibitors of ATXN expression. AID 1745845, 2022. Potency, µM (highest dose often 57 µM), for inactives: at the highest dose activity change, negative = inhibition, usual class: inhibitors. 360,000 tested, 0.72% active. HEK-293 ATXN2-luciferase reporter, luminescence, 24 h; further: on the % scale 0 is the no-effect control and ±100 the full control effect; nearly all actives have a fitted effect of over 55% in size
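ATXN2-luciferase reporter cells (luciferase flanked by upstream and downstream ATXN2 gene portions) were treated 24 h at 37 °C with compounds at up to 57 uM. SteadyGlo luminescence gave expression; GF-AFC fluorescence gave viability.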
* hit, by the source's call; i = inactive; ? = inconclusive; . = no result shown; [ ] = another dose, or the depositor's remark. Shown are actives, neighbours in structure and some others; about 17% of the full set was active somewhere. The call rests on the fitted dose curve; in most records, active means well fitted curve in the direction sought with a large enough effect; inconclusive means small, poorly fitted or top-dose-only effect, or another doubt; inactive means no such curve, though single readings can be large; an effect the other way counts as inactive or inconclusive. Potency means the concentration at half of the fitted maximal effect.

SMILES	TDP1 cell noCPT	HepG2 viability	TDP1 cell CPT	TGFb inhibitor	ATXN viability	ATXN2 expr inh
CN1C[C@H]2CON(C)[C@H]2C[C@H]1c1cccc(-c2ccc(C#N)cc2)c1	-2%	-3%	-14%	11%	i	-5%
O=c1[nH]c2cc3c(cc2cc1C(c1nnnn1C1CCCC1)N1CCSCC1)OCCO3 (stereo unspecified)	18µM*	-84%	23µM*	-13%	i	-5%
CCN1CCCC1CNC(=O)c1cc2cc(F)ccc2[nH]1 (stereo unspecified)	17%	-9%	-21%	3%	i	-12%
Cc1cccc(C(=O)N2N=C(c3ccc(NS(C)(=O)=O)cc3)CC2c2cccs2)c1 (stereo unspecified)	-19%	-23%	23µM*	-28%	i	-16%
CC/C(=N/NC(=O)c1ccc2c(c1)OCO2)c1ccccc1O	3.7µM*	-39%	6.5µM*	2.5µM*	?	.
COCc1c(C(=O)N2CCCC(C)C2)cnn1-c1nccc(-c2cc(C)sc2C)n1 (stereo unspecified)	-27%	.	-7%	.	i	.
CCOC(=O)/C=C/C(=O)Nc1ccc(S(=O)(=O)N(C)c2ccccc2)cc1	?	-3%	1.8µM*	?	i	?
COc1ccc(C2=NOC(C(=O)N3CCN(c4ccccc4OC)CC3)C2)cc1 (stereo unspecified)	23µM*	-1%	16µM*	6%	i	3%
CSc1ccc(CN2CCC(Oc3ccc(C(=O)N4CCCC4)cc3)CC2)cc1	?	-62%	-20%	-26%	?	-24%
CC(C)C(=O)NC1CC(=O)N(c2ccc3c(c2)OCCO3)C1 (stereo unspecified)	-5%	10%	-10%	13%	.	.
COc1cc(OC)cc(C(=O)NN(CCC#N)C2=NS(=O)(=O)c3ccccc32)c1	10%	-7%	3%	-12%	i	8%
COc1ccc(CNC(=O)COC(=O)c2cc3ccccc3o2)cc1	-15%	36%	-5%	5%	i	-4%
CCC(NC(=O)OCc1ccccc1)C(=O)Oc1ccc2ccc(=O)oc2c1 (stereo unspecified)	?	0%	?	0%	i	-20%
CC(=O)N1CCN=C1SCc1cccc(F)c1	-3%	-46%	0%	-9%	i	.
COc1cccc(Cn2cnc3c(NS(=O)(=O)c4ccc(Cl)cc4Cl)c(C)c(C)cc32)c1	?	-36%	?	?	?	-18%
COc1ccc(CCNC(=O)c2[nH]c(C)c(C(C)=O)c2C)cc1OC	-16%	-3%	-7%	8%	i	9%
COc1cccc(NC(=O)C2CCN(S(=O)(=O)c3c(C)noc3/C=C/c3cccs3)CC2)c1	13µM*	-34%	?	?	.	.
CCc1nn(CC(=O)Nc2ccc(NC(C)=O)cc2)c(=O)c2cc3sccc3n12	-21%	-2%	-21%	-21%	.	.
COc1ccccc1C(=O)Nc1sc(Nc2ccccc2)nc1C(N)=O	6.5µM*	-60%	12µM*	14%	.	.
Cn1c(=O)c(=O)n(C)c2cc(N3CCCC3)c(NS(=O)(=O)c3ccc(F)cc3)cc21	12%	7%	-7%	0%	i	-7%
Cc1cc(Nc2ccc(O)cc2)ccc1N	3.2µM*	-8%	5µM*	-12%	.	.
O=C(Nc1ccccc1Cl)c1cc(C2CCCCN2C(=O)CCCc2ccccc2)on1 (stereo unspecified)	23µM*	-27%	29µM*	6%	i	-4%
Cc1cc(C)c(S(=O)(=O)NCC(c2ccc(N(C)C)cc2)N2CCc3ccccc32)c(C)c1 (stereo unspecified)	?	-18%	18µM*	1%	i	13%
CCCCn1c(-c2ccc(OC(F)F)cc2)nc2c1c(=O)[nH]c(=O)n2CC(C)C	23µM*	-6%	21µM*	-19%	i	-14%
COc1cc(Cl)ccc1OC1(C)CCN(Cc2ccc(SC)cc2)C1 (stereo unspecified)	18µM*	-43%	13µM*	?	?	0%
SMILES	TDP1 cell noCPT	HepG2 viability	TDP1 cell CPT	TGFb inhibitor	ATXN viability	ATXN2 expr inh
O=C(OCC(=O)N1CCCCC1)c1cccc(NS(=O)(=O)c2ccccc2)c1	-28%	-13%	-23%	-18%	i	10%
CC(C)(C)N1C(=O)[C@H]2[C@@H](c3ccc(Br)cc3)N3C(=O)N(c4cccc(Cl)c4)C(=O)[C@@]3(Cc3ccccc3)[C@H]2C1=O	21µM*	-17%	?	-19%	i	1%
CN(C)c1ccc(/C=C/c2nc3ccccc3c(=O)n2CCO)cc1	16µM*	-20%	18µM*	23%	.	-4%
CCc1c(C)c2ccccc2[nH]c1=O	?	-4%	-23%	11%	.	.
COc1ccc(CN2CCCCC2c2cccnc2)c(OC)c1C (stereo unspecified)	-10%	-3%	-2%	-12%	i	-2%
O=C(/C=C/c1cccs1)Nc1ccc(Br)cn1	0.33µM*	19%	0.26µM*	?	?	27%[11.3 µM]
CN(Cc1cccnc1)Cc1cn(C)nc1-c1ccc(Oc2ccccc2)cc1	18µM*	-25%	?	-14%	i	-22%
CC(C)c1ccc(NC(=O)CCS(=O)(=O)c2ccc3c(c2)CC(=O)N3C)cc1	-15%	-18%	?	?	i	5%
O=C(CCS(=O)(=O)c1cccc2nonc12)NCc1ccc(Cl)cc1	3%	-4%	7%	2%	i	3%
